This is a sample that favours compounds with a hit; in the whole collection about 4.1% have one here.
hcDAF12 agonist = H. contortus DAF-12 activation, primary screen; HEK293 hcDAF-12 lit1-tk-luc reporter, luminescence; 0% DMSO, 100% Δ7-dafachronic acid; activation, % at 6.8 µM; hit rate 1.4% among 370,000; AID 652067;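 active means activation above the mean of all tested compounds plus 3 SD, cut at about 5.5% in these data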
DAX1 inh-1 = DAX1 (NR0B1) inhibition, primary screen | HEK293T StAR-luciferase reporter, SF-1/DAX-1 repression relief | inhibition, % at 6.8 µM | hit rate 1.1% among 370,000;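 active means inhibition above the mean over all tested compounds plus 3 SD, cut at about 3.6% in these data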;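 further: higher inhibition means more luminescence from relief of DAX-1 repression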
ssDAF12 agonist = activators of S. stercoralis DAF-12 nuclear receptor; activation, % at 6.8 µM; HEK293 ssDAF-12/GRIP1 lit1-tk-luc reporter, luminescence; % of 3 µM dafachronic acid response; hit rate 1% among 370,000;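 active means activation above the mean over all tested compounds plus 3 SD, cut at about 0.9% in these data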
hgDAF-12 ag = agonists of H. glycines DAF-12 nuclear receptor; HEK293 GAL4-hgDAF12 UAS-luciferase reporter, agonist luminescence; normalized to butyrate control; activation, % at 6.8 µM; hit rate 1.8% among 370,000;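 active means activation above a cutoff set at the mean of all screened compounds plus 3 SD, cut at about 10% in these data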
DAX1 inh-2 = inhibits human nuclear receptor DAX1; HEK293 Gal4-DAX1 luciferase reporter, luminescence; hit rate 0.99% among 340,000; inhibition, % at 6.75 µM; AID 504766; P51843;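 active means inhibition above the mean over all tested compounds plus 3 SD, cut at about 4.2% in these data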;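 further: inhibition shows as a rise in luminescence from relieved DAX1 repression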
Target sequence (P51843 207-470 limits assumed): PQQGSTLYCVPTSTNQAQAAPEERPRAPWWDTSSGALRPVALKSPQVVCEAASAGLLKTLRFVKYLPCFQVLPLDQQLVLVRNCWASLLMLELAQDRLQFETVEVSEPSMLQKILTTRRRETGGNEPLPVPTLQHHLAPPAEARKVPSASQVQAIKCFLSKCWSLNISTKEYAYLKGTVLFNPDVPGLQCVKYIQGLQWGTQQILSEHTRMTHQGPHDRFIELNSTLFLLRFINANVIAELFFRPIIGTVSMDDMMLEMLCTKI
Each line names hits and unclear results; the compound was inactive in the other large screens; ! = a repeat was not active.

CCOC(=O)N1CCN(C(=O)C[C@H]2C(=O)N(CCCOC)C3=CCCCC[C@]32C(=O)OC)CC1	none (no result: DAX1 inh-2)
O=S1(=O)c2c(cccc2N2CC[C@H](O)C2)OCCCN1C1CC1	none (no result: DAX1 inh-2)
Cc1[nH]c2ccccc2c1Cc1n[nH]c(=S)o1	DAX1 inh-2 4.7
CC(C)(C)C(=O)Cn1ncc(N2CCCC2)c(Br)c1=O	none
O=C(COc1ccccc1Cl)Nc1ccc2c(c1)OCCO2	none
COc1ccc(-c2nnn3c2C2c4cc(-c5cccc(F)c5)ccc4CCN2C(=O)C3)cc1 (centres undefined)	none (no result: DAX1 inh-2)
COc1ccccc1OCc1cc(C(=O)N(C)CCC2CCOCC2)no1	DAX1 inh-1 3.9
COc1ccc(Cn2cc(CN3CC(N4CCCC4)CS3(=O)=O)nn2)cc1 (centres undefined)	DAX1 inh-1 4.4 (no result: DAX1 inh-2)
O=c1oc2ccc(Cl)cc2nc1/C=C(\O)c1cccs1	hcDAF12 agonist 5.6
Cc1ccc(N2C(=NC(=O)c3ccccc3)SC3CS(=O)(=O)CC32)cc1 (centres undefined)	none
O=C(Cc1ccccc1[N+](=O)[O-])N1CCOCC1	none
C[C@H]1[C@@H](N(C)Cc2ccccc2)CC[C@@]23CCCN2C(=O)CCC[C@@H]13	none (no result: DAX1 inh-1, DAX1 inh-2)
CCc1nnn2c1Cn1c3ccccc3c(=O)n1[C@@H](C(C)C)C2	none (no result: DAX1 inh-2)
COc1cc(CCN(C(=O)c2cc3ccccc3[nH]2)C(c2ccccn2)c2nc3ccccc3[nH]2)cc(OC)c1 (centres undefined)	ssDAF12 agonist 1.1 (no result: DAX1 inh-2)
COc1ccc(C(=O)N=c2sccn2C)cc1	none
COc1ccc(/[N+]([O-])=C/c2ccco2)cc1	hgDAF-12 ag 10
CC1(C)CC2CC(C)(CN2C(=O)c2ccc([N+](=O)[O-])cc2)C1 (centres undefined)	none
COC(=O)[C@]12C[C@H](CC(=O)NCC34CC5CC(CC(C5)C3)C4)C(=O)N(CCC3=CCCCC3)C1=C[C@H](C(C)C)O[C@@H]2C1CC1	none (no result: DAX1 inh-2)
C[C@H]1CCCN1c1ccc2c(c1)O[C@@H]1CCN(C1)S2(=O)=O	none (no result: DAX1 inh-2)
O=C(NCc1ccc(F)cc1)c1cnc2sccn2c1=O	none
O=C(NNc1nc2c(F)cccc2s1)c1ccc(F)cc1	ssDAF12 agonist 1.3
NS(=O)(=O)c1ccc(CCNC(=O)c2ccc(Cl)c(S(=O)(=O)NCc3ccco3)c2)cc1	ssDAF12 agonist 1.3
C[C@H]1[C@@H](OC(=O)NCc2cccs2)CC[C@@]23CCCN2C(=O)CCC[C@@H]13	none (no result: DAX1 inh-1, DAX1 inh-2)
O=C(O)c1cccc(COc2ccc(CO)cc2Cl)c1	DAX1 inh-1 3.6
CO[C@@H]1[C@H](O)CC[C@]2(O)CN(c3ccc(F)cc3)[C@](C)([C@H](O)CC=C(C)C)[C@@H]12	none (no result: DAX1 inh-2)
Cc1cc(C)nc(SC2CCCCC2O)n1 (centres undefined)	hcDAF12 agonist 5.8
COc1ccc2[nH]c(=O)c(CNc3ccccc3)cc2c1	DAX1 inh-2 4.5
CC(C)CNS(=O)(=O)/C=C/c1cc2c(cc1CNC(=O)OC(C)(C)C)OCO2	none (no result: DAX1 inh-2)
Clc1ccc(OCc2cn3ccccc3n2)c2ncccc12	none
O=C(Nc1ccccc1)c1ccc(F)cc1F	none
Cc1ccccc1Cn1c(=O)n(Cc2ccco2)c(=O)c2ccccc21	DAX1 inh-2 4.5
O=C(NCc1ccc(F)cc1)c1ccc2c(=O)n3c(nc2c1)CCCCC3	DAX1 inh-2 5.0
COC(=O)[C@]12C[C@H](CC(=O)NCc3cccc(C(F)(F)F)c3)C(=O)N(CCc3ccc(OC)c(OC)c3)C1=C[C@H](C1CCCC1)O[C@@H]2C	none (no result: DAX1 inh-2)
Cc1ccc(CN2C(C(=O)NC3CCCC3)CSCCS2(=O)=O)cc1 (centres undefined)	none (no result: DAX1 inh-2)
CC1(c2ccccc2)NC(=O)N(CC(=O)NC(=O)NC2CCCC2)C1=O (centres undefined)	none
C/C=C/C(=O)N1CCC(C(=O)NC2CCCc3ccccc32)CC1 (centres undefined)	none (no result: DAX1 inh-2)
COC(=O)C1=C(C)N(Cc2cccc(C(F)(F)F)c2)C(=NCc2ccc(C(F)(F)F)cc2)NC1c1cccc(C(F)(F)F)c1 (centres undefined)	none (no result: DAX1 inh-2)
CCc1csc(N2[C@H](CN(CCOC)S(=O)(=O)c3ccccc3[N+](=O)[O-])[C@H](c3ccccc3)[C@@H]2CO)n1	none (no result: DAX1 inh-2)
O=C(/C=C/c1cccc([N+](=O)[O-])c1)OCC(=O)N1CCN(C(=O)c2ccco2)CC1	hgDAF-12 ag 11.5
CC(=O)c1c(C)[nH]c(C(=O)NCCc2ccc(Cl)cc2)c1C	none
Nc1ccc(C(=O)O)c(O)c1	hgDAF-12 ag 10.6!
C[C@@H]1CN([C@H](C)CO)C(=O)CCCn2nncc2CO[C@H]1CN(C)C(=O)Nc1ccc2c(c1)OCCO2	ssDAF12 agonist 1.5 (no result: DAX1 inh-2)
COc1ccccc1NC(=O)OC(C)c1ccc(Cl)cc1 (centres undefined)	DAX1 inh-2 4.5
Cc1cc(N2CCOCC2)ccc1/C=C1\SC(=O)N(C(C)C)C1=O	DAX1 inh-2 5.6

Assay outcomes (PubChem BioAssay)
